Hit rate of the full screen: of about 340,000 compounds, about 240 (0.071%) were called active. Roughly 5% stayed inconclusive and do not appear here. The call rests on the fitted dose curve. For the sample, actives were picked, then their nearest neighbours and some compounds at random.
biological target: Snurportin-1 (Homo sapiens) + GTP-binding nuclear protein Ran (Homo sapiens) + Importin subunit beta-1 (Homo sapiens) (UniProt O95149+P62826+Q14974); assay: qHTS Assay for Inhibitors of RanGTP induced Rango (Ran-regulated importin-beta cargo) - Importin beta complex dissociation; conditions: Biochemical FRET Rango-importin beta; series mostly up to 46.1 µM; further: nearly all actives have a fitted effect of over 45% in size
From the text: NIH Molecular Libraries Probe Production Centers Network [MLPCN] NIH Chemical Genomics Center [NCGC] MLPCN Grant: R03 MH090808-01A1 Assay Submitter (PI): Petr Kalab NCGC Assay Overview: The small GTPase Ran regulates transport of macromolecules between the nucleus and the cytoplasm (nuclear transport) and has important functions in mitotic spindle assembly, nuclear envelope (NE) formation and nuclear pore complex (NPC) assembly. RanGTP gradient is thought to promote spindle assembly by providing a spatial clue to microtubule nucleation and Aurora A activation. Because the localized release and binding of importin alpha cargos relays this spatial clue to SAFs, inhibitors of the Rango - importin beta complex can then be used in further understanding their role in cell cycle specifically in mitosis progression. […] Activation of Aurora A has been linked to different types of cancer and a number of Aurora kinase inhibitors are being developed as potential canter therapeutics; therefore, identified inhibitors of this complex could be developed into potential anti-mitotic probes for cancer treatment. Purified recombinant proteins Rango - importin beta and RanGTP-RCC1 stock premixes were provided by the assay submitter. The assay used a fluorescence resonance energy transfer (FRET) Rango biosensor that contains the IBB of human snurportin 1 flanked by yellow fluorescent protein (EYFP) at the amino terminus and cerulean CFP10 at the carboxy terminus. […] RanGTP binding to the complex (in the presence of RCC1) releases the Rango from the complex. The flexibility of the IBB in the freed Rango allows the donor - acceptor fluorophores to interact, resulting in a high FRET signal. Inhibitors will therefore be identified based on the ability to interfere with the FRET signal increase. DMSO treated and no RanGTP-RCC1 (buffer only) wells were used as negative and positive controls respectively. FRET readings were obtained at two time points. FRET reading prior to importin beta addition (pre-read) were used flag potential compound interference; FRET reading after importin beta addition (post-read) were used to identify inhibitors.
NCGC Assay Protocol Summary: Two and a half uL/well of Rango- importin beta premix solution (0.1 uM Rango, 0.25 uM importin beta, 1x PBS, 1mM DTT, 0.02% Tween-20, 0.1% BSA final concentrations) was dispensed into 1536-well assay plates (Greiner, solid black medium-binding plates) with Aurora Discovery BioRAPTR Flying Reagent Dispenser (FRD; Beckton-Dickenson). Compound solution (23 nL) was transferred to the assay plate using Kalypsys pin tool equipped with a 1536-pin tool and incubated at room temperature for 5 min followed by a FRET pre-read using the PerkinElmer Envision plate reader. Two and a half uL/well of RanGTP-RCC1 premix solution (0.6 uM Ran, 2mM GTP, 0.2 uM RCC1, 1x PBS, 1mM DTT, 0.02% Tween-20, 0.1% BSA final concentrations) were then added and incubated at room temperature giving a final reaction volume of 5uL. After 45min FRET post-read was obtained via the Envision plate reader using the same optics and settings as the pre-read (CFP/YFP optimized dual optical module D450/D505; excitation mirror CFP 430/24 nm; and emission filters CFP 486/10 nm and YFP 530/10 nm).

Potency, inactive:
CCOc1ccccc1NC(=S)C(=C([O-])c1ccc2c(c1)OCCO2)[n+]1ccc(CC)cc1
O=C(CC(=O)c1cccnc1)c1ccccc1
O=C(CC1Sc2ccccc2NC1=O)NNc1ccc(Cl)c(Cl)c1 (stereo not given)
CC(C)(C)c1nnc2sc(SCC(O)=C(C#N)c3nc4ccccc4[nH]3)nn2c1=O
Cn1cc(C2OC(=O)c3ccccc32)c2ccccc21 (stereo not given)
CCNC(=S)NCC
CCN(CC(=O)Nc1c(F)cccc1F)C(=O)Cc1cccs1
CCC1([N+](=O)[O-])COC(c2ccc(C(C)C)cc2)OC1 (stereo not given)
O=C1C(Cl)=C(Oc2ccccc2)C(=O)c2ccccc21
O=C1C(=O)N(c2ccccc2)C(c2ccccc2)C1c1ccccc1 (stereo not given)
O=C1CC[C@@H]2CC3(C[C@@H]4CCN1[C@H]24)Nc1cc([N+](=O)[O-])ccc1NC3=NC1CCCCC1 (stereo not given in full)
C#CCOCCOCCOCCNc1nc(N2CCOCC2)nc(N2CCN(C(=O)[C@H](Cc3ccc(O)cc3)n3cc(CCO)nn3)CC2)n1
CN(C(=O)c1cccc(NC(=O)Cc2ccc(NC(=O)C3CCCN(C(=O)C4CC4)C3)cc2)c1)C1CC1 (stereo not given)
CCc1nnc(NC(=O)c2cc(S(=O)(=O)N3CCN(CC)CC3)ccc2Cl)s1
CN(C)CCNC(=O)c1ccc(Cl)c2cc3ccccc3nc12
Cc1ccc(S(=O)(=O)N2CCN(C(=O)c3cc(S(=O)(=O)N4CCOCC4)ccc3F)CC2)cc1
COc1ccc(-c2nnc(-c3ccc4ccccc4c3)o2)cc1
O=C(NNC(=O)C1CCCC1)c1ccc(F)cc1
CCc1ccc(C(=O)C(C)OC(=O)CN2C(=O)NC3(CCCC3)C2=O)cc1 (stereo not given)
COc1ccc(CCNC(=O)c2ccc(NC(=O)CC3SC(N4CCCCC4)=NC3=O)cc2)cc1OC (stereo not given)
COc1ccccc1C(=O)c1ccccc1C(=O)c1ccccc1
Cc1nc2ccc(N)nc2nc1C
CC(C=Cc1ccccc1)=NNS(=O)(=O)c1ccc([N+](=O)[O-])cc1
O=[N+]([O-])c1cccc(C=NN=Cc2ccccc2O)c1
Nc1cc2c(cc1Br)-c1ccc(F)cc1C2=O
Nc1ncnc2c1cnn2C1CC(O)C(CO)O1 (stereo not given)
CC1C(C)N(C(=O)CCl)c2ccccc2N1C(=O)CCl (stereo not given)
O=C(Nc1ccccc1)Oc1cccc2cccnc12
CSCCC(NS(=O)(=O)c1ccc(C)cc1)C(=O)N(C)CC(=O)Nc1ccccc1Br (stereo not given)
CCOC(=O)C1CCCN(C(=O)C2CCN(S(=O)(=O)c3ccc(Cl)c(C(F)(F)F)c3)CC2)C1 (stereo not given)
